The list is not random: actives were taken first. Their share in the collection is about 3%.
SNCA expr inh = Primary qHTS assay for inhibitors of alpha-synuclein gene (SNCA) expression | actives 0.17% (n = 140,000) | Potency, µM (top dose mostly 57.2 µM), most hits filed as inhibitors | HEK-293 SNCA-luciferase knock-in, luminescence, 24 h | AID 1671194, 2021; also: nearly all actives have a fitted effect of over 45% in size
SNCA viab count = GF-AFC viability counterscreen for inhibitors of alpha-synuclein gene (SNCA) expression | HEK-293-SNCA-luc viability, GF-AFC fluorescence, 24 h | Potency, µM (top dose mostly 57.1 µM), actives largely listed as cytotoxic | actives 0.12% (n = 150,000) | AID 1671193, 2021; also: nearly all actives have a fitted effect of over 30% in size
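HEK-293-SNCA-luc cells (1500/well) plated 24 h, then exposed 24 h to a dilution series; GF-AFC added 30 min at 37C, fluorescence 405/540 nm; normalised to medium-only and DMSO wells, Hill fit.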
IP6K1 inh = Primary qHTS assay for small molecule inhibitors of Inositol hexaphosphate kinase 1 (IP6K1). Inositol hexakisphosphate kinase 1 (Homo sapiens), Q92551. IP6K1 kinase, ADP-Glo luminescence, 2 h; hits give low values. activity change, % (series mostly up to about 58 µM). actives 0.81% (n = 140,000). AID 1645851, 2021; in the data active = activity change below about -25%
Target sequence (Q92551 whole entry, looked up): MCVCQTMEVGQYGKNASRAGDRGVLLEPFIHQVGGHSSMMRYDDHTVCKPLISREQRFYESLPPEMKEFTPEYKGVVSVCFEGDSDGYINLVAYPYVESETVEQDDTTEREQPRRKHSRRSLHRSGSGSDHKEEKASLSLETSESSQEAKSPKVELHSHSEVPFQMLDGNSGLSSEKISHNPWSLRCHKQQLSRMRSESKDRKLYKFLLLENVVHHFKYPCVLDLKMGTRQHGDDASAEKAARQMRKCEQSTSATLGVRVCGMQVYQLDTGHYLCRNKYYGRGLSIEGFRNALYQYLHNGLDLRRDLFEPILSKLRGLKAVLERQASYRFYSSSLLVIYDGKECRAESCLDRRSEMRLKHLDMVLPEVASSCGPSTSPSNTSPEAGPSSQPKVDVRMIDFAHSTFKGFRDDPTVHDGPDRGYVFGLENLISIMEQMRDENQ
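ADP-Glo luminescence measures ADP made by human IP6K1 during a 2 h RT reaction with ATP/IP6 (mix at 1.3 mM/130 uM); top library doses 57.5 and 19.1 uM final.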
KDM5B inh = Primary screen for KDM5B Histone Demethylases FDH-coupled qHTS; Lysine-specific demethylase 5B (Homo sapiens), Q9UGL1; KDM5B demethylase, FDH-coupled NADH fluorescence (FDH is formaldehyde dehydrogenase); Potency, µM (top dose mostly 57.7 µM), usual class: inhibitors; actives 2.6% (n = 220,000); AID 1347165, 2019; also: nearly all actives have a fitted effect of over 70% in size
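Compound dilutions met 200 nM (final) KDM5BΔAP for 10 min at room temperature before substrate addition. The substrate mix held 12.5 µM H3K4me3 with cofactors 25 µM α-ketoglutarate and 50 µM Fe²⁺. NADH signal gain over 30 min defined activity.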
IP6K1 conf = Confirmatory qHTS assay for small molecule inhibitors of Inositol hexaphosphate kinase 1 (IP6K1); shares compounds with IP6K1 inh; recombinant IP6K1 kinase, ADP-Glo luminescence, 2 h; Potency, µM (top dose mostly 49 µM), hits mostly inhibitors; actives 13% (n = 1,200); AID 1645852, 2021; also: nearly all actives have a fitted effect of over 65% in size
Of the large screens only hits and unclear results are named; the others gave an inactive call (follow-up assays come after a bar, where shown); ! = not active in a repeat. Unless noted, calls follow the shape of the dose curve; as a rule, active = well fitted curve in the direction sought with a large enough effect; inconclusive = small, poorly fitted or top-dose-only effect, or another doubt; inactive = no such curve, though single readings can be large; an effect the other way counts as inactive or inconclusive.

CCC(=O)N1CCc2cc(OC)c(OC)cc2C1COc1ccc2c(C)cc(=O)oc2c1 (stereo not drawn)	IP6K1 inh -31 | IP6K1 conf inactive
Cc1cc2c(cc1S(=O)(=O)NCc1ccc(F)cc1)n(C)c(=O)c(=O)n2C	IP6K1 inh -26, KDM5B inh inconclusive | IP6K1 conf inactive
c1ccc(-c2nnc(NN=C3CCCC3)c3ccccc23)cc1	none (no result: SNCA expr inh, SNCA viab count, IP6K1 inh)
CC(=O)N(c1nc(C)c(C(=O)Nc2ccc3cc[nH]c3c2)s1)C1CC1	none (no result: SNCA expr inh, SNCA viab count, IP6K1 inh)
Cc1nn2c(=O)cc(COC(=O)c3ccc(F)cc3)nc2s1	IP6K1 inh -27 | IP6K1 conf inactive
COc1cccc(-c2nc3cc4c(cc3cc2CN2CCCOCC2)OCO4)c1OC	IP6K1 inh -35, KDM5B inh 28µM | IP6K1 conf inactive
O=C1COc2ccc(-c3ccoc3)nc2CN1Cc1ccc(C(F)(F)F)cc1	IP6K1 inh -29, KDM5B inh 35µM | IP6K1 conf inconclusive
CCC[C@H]1CN(C(=O)c2ccccc2Cc2ccc(C)cc2)C[C@@H]1N	IP6K1 inh -26 | IP6K1 conf inactive
c1ccc(-c2cc(-c3ccccc3)nc(-c3ccccc3)c2)cc1	none (no result: SNCA expr inh, SNCA viab count, IP6K1 inh)
O=C(NCc1cccc(C(F)(F)F)c1)c1nc2sccn2c1-c1cccc(C(F)(F)F)c1	SNCA expr inh inconclusive (no result: KDM5B inh)
Cc1cc(C)n2ncc(C(=O)N3CCC(c4[nH]ncc4-c4ccccc4)CC3)c2n1	KDM5B inh inconclusive
O=C(NCc1cccc(C(F)(F)F)c1)c1ccc2nnc(-c3ccc(Cl)cc3)n2c1	none (no result: KDM5B inh)
Cc1ccc(NC(=O)c2cccc(N(C)C)c2)c(C)c1	none (no result: SNCA expr inh, SNCA viab count, IP6K1 inh)
Oc1ccc(Nc2nc(-c3ccc(Cl)cc3)cs2)cc1	IP6K1 inh -32 (no result: SNCA expr inh, KDM5B inh) | IP6K1 conf inconclusive
Cc1ccc(S(=O)(=O)N2CCCc3cc(NS(=O)(=O)c4cccc(Cl)c4)ccc32)cc1	SNCA expr inh inconclusive, IP6K1 inh -26 | IP6K1 conf inactive
Cc1cc(NC(=O)CN2CCN(c3nc(N4CCCC4)nc(N4CCCC4)n3)CC2)no1	none (no result: SNCA expr inh, SNCA viab count, IP6K1 inh)
COc1cccc(-c2cc3c(=O)n(CCNC(=O)c4c(F)cccc4F)ccn3n2)c1	KDM5B inh inconclusive
C=Cc1ccc(Cn2c(C(=O)O)c(CNCCc3ccco3)c3ccc(C)cc32)cc1	SNCA viab count inconclusive, IP6K1 inh -29, KDM5B inh inconclusive | IP6K1 conf inactive
CN(C)CCCNC(N)=O	none (no result: SNCA expr inh, SNCA viab count, IP6K1 inh)
Cn1c(=O)c2c(ncn2Cc2ccc(Br)cc2)n(C)c1=O	none (no result: SNCA expr inh, SNCA viab count, IP6K1 inh)
CC(C)CN(C(=O)CC1COc2ccc(C(=O)N(C)C)cc2N1C)C1CC1 (stereo not drawn)	none
C[S+](=O)([O-])N1CCC(Cn2ccc3c(N4CCOCC4)nc(-c4cccc5[nH]ccc45)cc32)CC1	SNCA expr inh inconclusive
CC(=O)Nc1cccc(-c2nc(-c3c(C)noc3C)cc3cc(C)oc23)c1	IP6K1 inh -28, KDM5B inh 35µM | IP6K1 conf inactive
O=C(c1cc(-c2cccs2)[nH]n1)N1CCc2nc3cc[nH]n3c(=O)c2C1	KDM5B inh inconclusive
Cc1noc(-c2cccc(F)c2)c1C(=O)NCCCc1ccccc1	none
CN(C)Cc1nnc(C2CC(NC(=O)c3ccccc3-c3ncn[nH]3)C2)n1C (stereo not drawn)	IP6K1 inh -28 | IP6K1 conf inactive
CNC(=O)c1cccnc1N1CCOC(c2ccc3cc(OC)ccc3c2)C1 (stereo not drawn)	none
COc1cccc(C2c3c(oc4ccc(C)cc4c3=O)C(=O)N2CCCN2CCOCC2)c1OC (stereo not drawn)	IP6K1 inh -25 | IP6K1 conf inactive
CC(C)C(NC(=O)c1cccc(C#N)c1)C(=O)N1CCN(c2ccccn2)CC1 (stereo not drawn)	KDM5B inh inconclusive
COc1cccc(NC(=O)Nc2cccc(-c3ccc(N4CCOCC4)nn3)c2)c1	SNCA viab count inconclusive
O=C(O)CCC(=O)N[C@H]1CCN2C(=O)c3cc(-c4cccc(C(F)(F)F)c4)ccc3NC(=O)[C@H]12	none
Cc1ccc2c(n1)sc1c(=O)n(-c3cccc(C(F)(F)F)c3)nnc12	IP6K1 inh -27, KDM5B inh inconclusive | IP6K1 conf inactive
O=S(=O)(c1ccc(Cl)cc1)c1nc(-c2cccs2)oc1N1CCCCC1	IP6K1 inh -27, KDM5B inh inconclusive | IP6K1 conf inactive
Cc1ccc(C(=O)Nc2ccc(CN3CCN(C)CC3)c(C(F)(F)F)c2)cc1C#Cc1cnc2[nH]ncc2c1	SNCA viab count inconclusive, IP6K1 inh -61 (no result: SNCA expr inh, KDM5B inh) | IP6K1 conf 7.3µM
